# A selection: hits, their analogues and other compounds. The true share with any hit is near 10%.
# NIH3T3 tox: kills NIH 3T3 cells. NIH 3T3 viability, CellTiter-Glo ATP luminescence, 48-72 h. Potency, µM (doses to about 96.7 µM), for the others: at the highest dose activity change, negative = cytotoxicity, most hits filed as inhibitors. 94,000 compounds, 4.3% hits. AID 1345082; further: nearly all actives have a fitted effect of over 55% in size
#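 First NIH 3T3 cells are plated at 400 cells/well; next compound is pinned in; then plates incubate 48 or 72 hr at 37 °C; finally CellTiter-Glo is added and luminescence read after 10 min.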
# hNpr1 antagonist: human Npr1 receptor antagonism. Potency, µM (doses to about 46.3 µM), inactives show at the top dose activity change, negative = inhibition, actives largely listed as inhibitors. HEK293 hNpr1 GloSensor cGMP, ANP-stimulated luminescence. 76,000 compounds, 1.6% hits; calls by dose curve; further: nearly all actives have a fitted effect of over 60% in size
#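 Compound pre-incubated 30 min at room temperature on GloSensor-loaded HEK293 cells stably carrying hNpr1 and the pGS-40F cGMP biosensor. Stimulation uses hNppA at 0.1 nM final; luminescence is taken at baseline and 20 min post-agonist.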
# GPT2 inh: GPT2 alanine aminotransferase inhibition | 100,000 compounds, 0.25% hits | Recombinant GPT2, coupled pyruvate oxidase/HRP Amplex Red fluorescence | Q8TD30 | Potency, µM (top dose mostly 57.7 µM), for the others: at the top dose activity change, negative = inhibition, usual class: inhibitors | AID 1671188; further: nearly all actives have a fitted effect of over 60% in size
#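 Fluorescence read-out: pyruvate from GPT2 turnover coupled to pyruvate oxidase, HRP and Amplex Red (0.2mM ThPP, 0.2U/mL PO and HRP, 50uM Amplex final). Substrates 250uM a-KG, 2mM L-alanine; enzyme 10ng/uL; 30 min RT.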
# Luciferase inh: blocks purified firefly luciferase enzyme activity. Potency, µM (top dose mostly 115 µM), usual class: inhibitors. P08659. 76,000 compounds, 2.5% hits. purified P. pyralis luciferase, luminescence, biochemical; further: nearly all actives have a fitted effect of over 65% in size
# Target sequence (P08659 whole entry, looked up): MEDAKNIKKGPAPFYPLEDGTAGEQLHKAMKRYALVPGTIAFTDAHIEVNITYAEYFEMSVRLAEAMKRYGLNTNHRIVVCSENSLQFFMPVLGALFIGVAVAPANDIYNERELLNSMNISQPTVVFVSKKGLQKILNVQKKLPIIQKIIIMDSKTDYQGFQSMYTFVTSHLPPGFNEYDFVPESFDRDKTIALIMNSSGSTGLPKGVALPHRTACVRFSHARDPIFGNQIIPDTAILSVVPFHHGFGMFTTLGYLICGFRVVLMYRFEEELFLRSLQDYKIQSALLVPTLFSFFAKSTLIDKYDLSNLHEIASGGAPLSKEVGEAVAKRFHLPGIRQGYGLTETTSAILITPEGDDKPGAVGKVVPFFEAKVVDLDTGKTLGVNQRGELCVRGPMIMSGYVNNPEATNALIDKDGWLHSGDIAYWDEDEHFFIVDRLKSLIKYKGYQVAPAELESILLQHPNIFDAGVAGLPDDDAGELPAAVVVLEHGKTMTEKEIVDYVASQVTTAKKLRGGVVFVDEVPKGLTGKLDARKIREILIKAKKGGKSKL
#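 Purified 10nM P. pyralis luciferase with 10uM D-luciferin and 10uM ATP in 50mM Tris acetate pH 7.5, 10mM Mg acetate, 0.01% Tween-20, 0.05% BSA. qHTS titration; luminescence read by CCD imager.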
# HEK cytotox: cytotoxic compounds in HEK 293 cells; Potency, µM (series often up to 115 µM), without a hit: at the highest dose activity change, negative = cytotoxicity, usual class: inhibitors; HEK 293 viability, ATP luminescence (CellTiter-Glo), 48-72 h; 94,000 compounds, 6.6% hits; further: nearly all actives have a fitted effect of over 60% in size
#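 Pintool-delivered compounds were incubated with HEK 293 cells (250 cells/well) at 37 degree Celsius for 48 or 72 hr. ATP-dependent luminescence (CellTiter-Glo) then reported remaining viable cells.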
# Numbers without * were called inactive; i = inactive; ? = inconclusive; nt = no result shown; [ ] = remark or other dose. Unless noted, the call rests on the fitted dose curve; in most records, active means well fitted curve in the direction sought with a large enough effect; inconclusive means small, poorly fitted or top-dose-only effect, or another doubt; inactive means no such curve, though single readings can be large; an effect the other way counts as inactive or inconclusive. On the % scale 0 is the no-effect control and ±100 the full control effect; potency means the concentration at half of the fitted maximal effect.
SMILES,NIH3T3 tox,hNpr1 antagonist,GPT2 inh,Luciferase inh,HEK cytotox
CN1C[C@@H](NC(=O)c2ccc(C#N)cc2)C[C@H]1c1nc(-c2cncnc2)no1,-13%[174 µM],2%[70.6 µM],i,45µM*,?
COCC(=O)N1CCCN(c2ccnc3ccnn23)CC1,-17%[138 µM],nt,i,nt,-2%[172 µM]
CN(CC[C@H]1CN(C(=O)c2ccnc(Cl)c2)CC[C@H]1CC(=O)O)c1ccccc1,28µM*,-1%[70.6 µM],i,i,-6%[172 µM]
CNC(=O)C1CCN(Cc2ccccc2-c2ccccc2F)CC1,?,nt,-11%[88.5 µM],nt,-17%[172 µM]
O=C1Nc2ccccc2C12CCN([S+](=O)([O-])c1ccsc1)CC2,-8%,-28%,?,i,45µM*
COc1ccc(-c2nc(C)nc3c2CN(C(=O)Cc2ccc(F)cc2)CC3)cc1,-5%,nt,2%,nt,-5%
COc1cccc(NC(=O)c2ccc3c(c2)NC(C)(COCCN(C)C)CO3)c1 (configuration not stated),?,-1%[70.6 µM],-12%[88.5 µM],?,?
Cn1ncc2c(C(=O)NCCc3ccccc3F)cc(-c3ccc(F)cc3)nc21,?,nt,-19%,nt,32µM*
CNC(=O)c1cc(C2CC2)nc2onc(C3CCN(C(=O)c4ccc(F)cc4)CC3)c12,?,nt,nt,nt,-14%
O=C(NCc1cccc(F)c1)c1cc(-c2cccc(C(F)(F)F)c2)c2nncn2n1,-18%,nt,5%,nt,-2%
Cc1ccc(CN2CCc3nc(C(=O)Nc4nc(C)cs4)oc3CC2)cc1,?,-21%[70.6 µM],-24%[88.5 µM],i,71µM*
Cc1ccc(-c2ccccc2CN2CCN(C(=O)Nc3ccccc3)CC2)cc1Cl,?,nt,-4%,nt,32µM*
Cc1cc(C)cc(C(=O)N2CCCN(c3cc(-c4ccc(Cl)cc4)[nH]n3)CC2)c1,?,-27%,-19%,i,45µM*
O=C(NCc1cccs1)c1nc2sccn2c1-c1ccncc1,?,nt,i,nt,89µM*
COc1ccc(CN2CCn3c(nn(-c4ccc(F)cc4F)c3=O)C2)cc1,-14%,-14%,i,i,?
Cc1nn(-c2ccc(C(F)(F)F)cc2)c(C)c1[C@@H]1C=C[C@@H](NS(=O)(=O)c2ccccc2)C1,40µM*,-29%,-2%,i,45µM*
Fc1ccc2oc([C@H]3CCN(Cc4ccc(F)c(F)c4)C3)nc2c1,-26%[138 µM],2%[70.6 µM],-13%[88.5 µM],i,?
Cc1nc2cc(-c3cc(F)cc(C#N)c3)ccc2s1,nt,nt,i,nt,nt
O=C(COc1ccccc1)NC1CCCc2c1[nH]c1c(Cl)cccc21 (configuration not stated),?,-2%,-5%,i,45µM*
Cc1nn(C)cc1CN(C)CC1(O)CCCN(Cc2cccc(F)c2F)C1=O (configuration not stated),-4%,1%,?,i,-13%
CC(C)c1ccc(CC(=O)N2CCCc3ncc(C(=O)NCc4ccccc4)cc32)cc1,89µM*,-5%[70.6 µM],-10%[88.5 µM],i,89µM*
O=C(NCCc1ccccc1F)c1ccc2nnc(-c3cccc(C(F)(F)F)c3)n2c1,35µM*,nt,i,nt,?
O=C(Nc1ccccc1F)N1CCC(Oc2ccccc2-c2nc(C3CC3)no2)C1 (configuration not stated),?,nt,-7%,nt,?
O=C(NCCc1ccccc1)c1ccc2nnc(-c3ccc(F)cc3)n2c1,?,nt,5%,nt,-24%
CN1CCC(N[C@H]2C[C@@H](Cc3cc(-c4ccccc4)on3)C2(C)C)CC1,8.9µM*,-4%[70.6 µM],-18%[88.5 µM],i,8.9µM*
CN1C(=O)[C@@H]2C[C@@H](CN2C2CCCC2)Oc2ccccc21,?,-2%[70.6 µM],-3%[88.5 µM],i,?
CNC(=O)c1cc(C2CC2)nc2c1c(C1CCCN1C(=O)c1ccccc1F)nn2C (configuration not stated),-27%,nt,nt,nt,-21%
O=C(Cc1ccccc1)N1CCC2(CC1)CC(CCOCc1ccccc1)CCO2 (configuration not stated),?,nt,-8%,nt,?
